According to the supplement of paper PMC6555819:

System: RARa homodimer (NR concentration 270 nM)
Experiment: PBM binding z-score (relative to random genomic background probes); higher = stronger binding; sequences stand for … in GC…GCGATTGACAGCGTAGAATGAAGG
Procedure, shortened: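 The probes on custom Agilent 4×180K protein-binding microarrays were double-stranded, with 34-nt variable regions bearing direct-repeat seeds, single-nucleotide variants, half-site ablations and random human genomic background sequences. Incubation lasted 1 h with ligand-free nuclear receptor dimers in PBS pH 7.4, 2% milk, 0.02% Triton X-100, 1 mM DTT, 0.2 mg/mL BSA and 0.4 mg/ml salmon testes DNA. Antibodies against each partner (one per run) detected bound dimers, and fluorescence scans were regression-normalized. Binding z-scores take the random background probes as reference.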

Row | Sequence | PBM binding z-score
1 | CTATGTAGGTTAAGGGGGTTATTCAGTTTGAAAG | 1.62
2 | TCGAGTAGGTTACGGAGGCATTCAGGGATGAAGA | -0.666
3 | CTATGTAGGTTAAGCGGGTCATTCAGTTTGAAAG | 0.415
4 | CGATGTAGGTTAAGGGGGTCATTCAGTTTGAAAG | 4.27
5 | CTATGTAGGTTAAGGGGGCCATTCAGTTTGAAAG | 0.379
6 | CTATGCAGGTTAAGGGGGTCATTCAGTTTGAAAG | 1.66
7 | TCGAGTAGGTTACTGGGGCATTCAGGGATGAAGA | -0.357
8 | CCGACTAGGTTACGAGGGGGCATTCAGTGCGAAT | 0.38
9 | CCGAGTAGGTTACGAGGGGGCATTCGGTGCGAAT | 0.224
10 | TCGAGTAGGTTACGGGGGCATTCAGGGATGAAGA | 1.5
11 | TCGAGTAGGTTACGGGGGCATTAAGGGATGAAGA | 0.727
12 | CAATGTAGGTTAAGGGGGTCATTCAGTTTGAAAG | 4.17
13 | CTATGTAGGTTAATGGGGTCATTCAGTTTGAAAG | 1.57
14 | CCGAGTAGGTTACGAGGCGGCATTCAGTGCGAAT | -0.448
15 | CCGAGTAGGTTACGAGGGCGCATTCAGTGCGAAT | -0.752
16 | CTATGTAGGTGAAGGGGGTCATTCAGTTTGAAAG | 0.852
17 | TCTAGTAGGTTACGGGGGCATTCAGGGATGAAGA | 1.37
18 | CCGAGTAAGTTACGAGGGGGCATTCAGTGCGAAT | 0.219
19 | CTATGTAGGGTAAGGGGGTCATTCAGTTTGAAAG | 1.26
20 | CTATGTAGGTTAAAGGGGTCATTCAGTTTGAAAG | 1.99

Row | Sequence | PBM binding z-score
21 | CTCTGTAGGTTAAGGGGGTCATTCAGTTTGAAAG | 1.78
22 | TCGAGTAGGTTACGGGGGCATTGAGGGATGAAGA | 0.325
23 | CCGAGTAGGTAACGAGGGGGCATTCAGTGCGAAT | 0.592
24 | CTATTTAGGTTAAGGGGGTCATTCAGTTTGAAAG | 2.72
25 | CTATGTAGGTTCAGGGGGTCATTCAGTTTGAAAG | 2.03
26 | TCGAGTAGGTTACGGGCGCATTCAGGGATGAAGA | -0.39
27 | CTATGTACGTTAAGGGGGTCATTCAGTTTGAAAG | 1.37
28 | CCGAGTAGGTTCCGAGGGGGCATTCAGTGCGAAT | 0.637
29 | CTATGTAGGTTAAGGGGGTCATTTAGTTTGAAAG | 1.96
30 | CCGATTAGGTTACGAGGGGGCATTCAGTGCGAAT | 0.441
31 | CTATGTAGGTTAACGGGGTCATTCAGTTTGAAAG | 0.661
32 | TCGAGTAGGTTACGGGGGCATCCAGGGATGAAGA | 0.18
33 | CCGAGTAGGTTATGAGGGGGCATTCAGTGCGAAT | 0.734
34 | CCGAGTAGGTCACGAGGGGGCATTCAGTGCGAAT | 1.07
35 | TCGAGTAGGTTACGCGGGCATTCAGGGATGAAGA | -0.865
36 | CCGCGTAGGTTACGAGGGGGCATTCAGTGCGAAT | -0.311
37 | CTATGTAGGTTAAGGGGTTCATTCAGTTTGAAAG | 1.25
38 | CCGAGTAGGTTACGATGGGGCATTCAGTGCGAAT | -0.659
39 | TCGAGTAGGTTACGGGGTCATTCAGGGATGAAGA | 0.377
